A short description of assay [1]: Nuclear factor erythroid 2-related factor 2/antioxidant responsive element (Nrf2/ARE) small molecule agonists: qHTS cell viability counter screen in human keratinocytes (AID 1919968; active = well fitted curve in the direction sought with a large enough effect in the repeat runs; an effect the other way counts as inactive or inconclusive; also: nearly all actives have a fitted effect of over 55% in size; also: potency is read from the fitted curve at half-maximal effect). In short, it runs like this:
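Viability counter-screen: KeratinoSens reporter cells, DMSO-delivered compounds, 23 h at 37 C, CellTiter-Fluor fluorescence.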
In general terms: In qHTS, concentration-response curves come from the screen itself.

Assay [2] is described as follows: Nuclear factor erythroid 2-related factor 2/antioxidant responsive element (Nrf2/ARE) small molecule agonists: luciferase reporter gene qHTS assay in human keratinocytes (AID 1919969). Also: nearly all actives have a fitted effect of over 35% in size. Also: potency is read from the fitted curve at half-maximal effect. A general note: Reporter assays use an easily measured gene product as a stand-in for the process of interest.
Assay [3] has as its target Gonadotropin-releasing hormone receptor (Homo sapiens) (UniProt P30968). Briefly: Human gonadotropin-releasing hormone receptor (GnRHR) small molecule agonists, calcium flux assay in GnRHR-HEK293 cells (AID 1920063). Also: nearly all actives have a fitted effect of over 35% in size. Put shortly:
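Tox21-format agonist screen using human GnRHR-expressing HEK293 cells and a fluorescent calcium dye; kinetic 3-min fluorescence reading after compound addition, 15-point concentration series run in triplicate.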
For orientation: Calcium flux is commonly read through the fluorescence of an indicator in the cells.

Assay [4] addresses KiSS-1 receptor (Homo sapiens) (UniProt Q969F8). Put plainly: Human kisspeptin (KISS1R) small molecule agonists, calcium flux assay in KISS1R-HEK293 cells (AID 1920064; active = well fitted curve in the direction sought with a large enough effect in the repeat runs; an effect the other way counts as inactive or inconclusive). In short, it runs like this:
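Intracellular calcium mobilization in KISS1R-HEK293 cells was recorded by fluorescence (Ex/Em 480/540) for 3 min following compound addition to cells pre-loaded 1 h with calcium dye.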

A short description of assay [5]: G protein-coupled receptor (GPCR) small molecule agonists, calcium flux assay: HEK293 wild type cell line counter screen (AID 1920065). Put shortly: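 In this agonist-mode screen, ATP is the positive control and DMSO the vehicle. Cells grow 18 h before a 1 h dye incubation at 37 C; signal is taken at Ex/Em 480/540 over 3 min.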
Assay [6] is described as follows: p53 small molecule agonists, cell-based qHTS assay with human liver microsomes (AID 1963577). In short, it runs like this: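 Compounds act here after metabolic activation: human liver microsomes and NADPH, both at 0.5 mg/mL final, were co-added to p53RE-bla cells. Incubation ran 16 h at 37 C, followed by LiveBLAzer detection.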
Assay [7] in a line: p53 small molecule agonists, cell-based qHTS assay with rat liver microsomes (AID 1963578). Put shortly: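 Read-out is beta-lactamase reporter fluorescence (LiveBLAzer, 2 h, room temperature, dark) in p53RE-bla cells treated 16 h at 37 C with compound, rat liver microsomes and NADPH, both 0.5 mg/mL final.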
Assay [8] can be described thus: p53 small molecule agonists, cell-based qHTS assay with human liver microsomes: qHTS cell viability counter screen (AID 1963579). Also: nearly all actives have a fitted effect of over 45% in size. Put shortly: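 Cells carrying the p53 response-element beta-lactamase reporter are treated for 16 h at 37 C with test compounds in the presence of human liver microsomes and NADPH (both 0.5 mg/mL final); ATP-based CellTiter-Glo luminescence then reports viability.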

The nature of assay [9]: p53 small molecule agonists, cell-based qHTS assay with rat liver microsomes: qHTS cell viability counter screen (AID 1963580). Also: nearly all actives have a fitted effect of over 45% in size. Also: potency is read from the fitted curve at half-maximal effect. In short, it runs like this: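 Intracellular ATP, by CellTiter-Glo luminescence, defines viability. HCT-116 p53RE-bla cells, 4,000 per well, were compound-treated in the presence of rat liver microsomes and NADPH for 16 h at 37 C.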
Assay [10] can be described thus: p53 small molecule agonists, cell-based qHTS assay: qHTS cell viability counter screen (AID 1963581). Also: nearly all actives have a fitted effect of over 45% in size. Put shortly:
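Compounds are pinned onto HCT-116 p53RE-bla cells and left 16 h at 37 C. Following the reporter FRET read, ATP is quantified by CellTiter-Glo luminescence after 30 min at room temperature.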

Assay [11] is described as follows: p53 small molecule agonists, cell-based qHTS assay (AID 1963582; active = well fitted activation curve with a large enough effect in the signal ratio in the repeat runs, not every such curve was filed as active; the % refers to the signal ratio). Put shortly: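 Agonist activity was scored from beta-lactamase FRET fluorescence in p53RE-bla cells treated 16 h at 37 C with compounds in DMSO, substrate incubation being 2 h at room temperature.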
Assay [12] concerns the target 5-hydroxytryptamine receptor 2A (Homo sapiens) (UniProt P28223). Briefly: 5-hydroxytryptamine receptor 2A (HTR2A) small molecule antagonists, cell-based qHTS assay (AID 1963586). Also: nearly all actives have a fitted effect of over 45% in size. In short, it runs like this: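 Antagonist-mode intracellular calcium assay: DOI (4 nM) added after 5 min compound pre-incubation at room temperature to dye-loaded HTR2A-CHO cells. Fluorescence followed for 3 min, sampled every second.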

Assay [13] shares this target. Briefly: 5-hydroxytryptamine receptor 2A (HTR2A) small molecule agonists, cell-based qHTS assay (AID 1963587). Also: nearly all actives have a fitted effect of over 30% in size. In short, it runs like this:
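Kinetic calcium-flux fluorescence (2 min, 1 sec intervals) after compound addition in agonist mode. HTR2A-CHO cells were cultured 18 h, then dye-loaded 1 h at 37 C.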

Assay [14] addresses Muscarinic acetylcholine receptor M1 (Homo sapiens) (UniProt P11229). Put plainly: Cholinergic receptor muscarinic 1 (CHRM1) small molecule antagonists, cell-based qHTS assay (AID 1963588). Also: nearly all actives have a fitted effect of over 40% in size. In short, it runs like this:
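CHRM1-CHO calcium-flux assay, antagonist mode. Cells were seeded 18 h, dye-loaded 1 h at 37 C and given compound for 5 min at RT, then acetylcholine was added at 50nM. FDSS fluorescence was read 3 min; 15 concentrations, three runs.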

Assay [15] has the same target. Briefly: Cholinergic receptor muscarinic 1 (CHRM1) small molecule agonists, cell-based qHTS assay (AID 1963589). Also: nearly all actives have a fitted effect of over 35% in size. Put shortly: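 Stable CHRM1-CHO cells (human receptor) were incubated 18 h, dye-loaded for 1 h at 37 C and exposed to test compounds for agonist activity, with calcium-dependent fluorescence followed kinetically.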
The nature of assay [16]: cAMP Responsive Elements (CRE) small molecule agonists, cell-based qHTS assay (AID 1963590). In short, it runs like this:
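FRET-based beta-lactamase readout (LiveBLAzer B/G, 2 h RT) quantified CRE activation in HEK 293T CRE-bla cells after 3 h treatment with DMSO-dissolved compounds.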

Assay [17] in a line: cAMP Responsive Elements (CRE) small molecule antagonists, cell-based qHTS assay (AID 1963591; active = well fitted inhibition curve with a large enough effect in the signal ratio in the repeat runs, not every such curve was filed as active; the % refers to the signal ratio). In short, it runs like this:
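qHTS in CRE-bla HEK 293T cells: compound in DMSO, then 0.25 uM NKH477 (final), 3 h at 37 °C/5% CO2; beta-lactamase FRET read-out after 2 h substrate incubation.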

In assay [18] the target is Beta-2 adrenergic receptor (Homo sapiens) (UniProt P07550). Put plainly: Adrenergic beta2 receptor (ADRB2) small molecule antagonists, cell-based qHTS assay (AID 1963592). Also: series mostly up to about 92 µM; nearly all actives have a fitted effect of over 50% in size. In short, it runs like this: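 Cells (CHO, stable ADRB2 overexpression) incubated 18-20hr at 37C; compounds added from DMSO; agonist mix (1nM isoproterenol, 100uM IBMX, 25uM Ro-20-1724) added; 0.5hr RT; d2-cAMP and anti-cAMP-cryptate added; 1hr RT; 665/615 nm read.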

The target in assay [19] is D(2) dopamine receptor (Homo sapiens) (UniProt P14416). Put plainly: Dopamine D2 receptor (DRD2) small molecule agonists, cell-based qHTS assay (AID 1963594). Also: nearly all actives have a fitted effect of over 35% in size. In short, it runs like this:
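cAMP accumulation in DRD2-HEK293 cells measured by HTRF after 1 h detection; compounds added 10 min before NKH477 (200nM […]) forskolin-analogue stimulation, 30 min at room temperature, with Ro20-1724 present at 0.1 mM final.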

Assay [20] shares this target. Put plainly: Dopamine D2 receptor (DRD2) small molecule antagonists, cell-based qHTS assay (AID 1963595; active = well fitted inhibition curve with a large enough effect in the signal ratio in the repeat runs, with a control signal flat; the % refers to the signal ratio). Put shortly:
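Antagonism was scored as restored cAMP in HEK293-DRD2 cells. These cells were stimulated with 200 nM NKH477 and 12 nM quinpirole for 30 min at room temperature, in the presence of 0.1 mM Ro20-1724.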

Our source for the Potency and activity change, negative = inhibition values is PubChem BioAssay (Tox21).

“And” between values parts separate entries of the source, which are not always exact repeats. Identical values can stand only once. Records with an inconclusive call do not appear. The source holds several records for some structures; these can differ, active in one and inactive in another. The source made the active and inactive calls. Unless noted, calls follow the shape of the full dose curve.
% is scaled to controls: 0 for no effect and ±100 for the full control effect.

Chain of KiSS-1 receptor (Homo sapiens) (Q969F8 whole entry, looked up): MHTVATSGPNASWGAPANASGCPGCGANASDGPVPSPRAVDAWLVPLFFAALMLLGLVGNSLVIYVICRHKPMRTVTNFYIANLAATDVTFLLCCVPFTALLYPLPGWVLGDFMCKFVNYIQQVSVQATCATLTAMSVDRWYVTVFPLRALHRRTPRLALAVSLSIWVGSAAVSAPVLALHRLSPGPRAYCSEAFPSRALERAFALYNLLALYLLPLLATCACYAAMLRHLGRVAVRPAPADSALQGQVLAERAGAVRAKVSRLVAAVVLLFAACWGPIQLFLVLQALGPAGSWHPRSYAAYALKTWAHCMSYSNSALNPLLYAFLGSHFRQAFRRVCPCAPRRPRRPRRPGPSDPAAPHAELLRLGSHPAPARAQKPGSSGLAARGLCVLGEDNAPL
Chain of D(2) dopamine receptor (Homo sapiens) (P14416 whole entry, looked up): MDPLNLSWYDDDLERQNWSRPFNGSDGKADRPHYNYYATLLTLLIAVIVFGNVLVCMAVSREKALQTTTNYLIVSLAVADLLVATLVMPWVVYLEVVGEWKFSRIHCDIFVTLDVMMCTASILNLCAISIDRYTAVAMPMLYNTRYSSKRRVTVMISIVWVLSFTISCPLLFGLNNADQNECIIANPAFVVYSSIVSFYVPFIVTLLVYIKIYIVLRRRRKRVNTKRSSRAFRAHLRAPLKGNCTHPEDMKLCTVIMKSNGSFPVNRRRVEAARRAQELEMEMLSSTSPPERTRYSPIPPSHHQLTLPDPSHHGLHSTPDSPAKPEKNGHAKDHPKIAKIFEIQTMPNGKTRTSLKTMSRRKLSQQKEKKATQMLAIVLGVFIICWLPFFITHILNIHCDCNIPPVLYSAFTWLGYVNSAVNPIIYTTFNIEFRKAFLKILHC
Chain of 5-hydroxytryptamine receptor 2A (Homo sapiens) (P28223 whole entry, looked up): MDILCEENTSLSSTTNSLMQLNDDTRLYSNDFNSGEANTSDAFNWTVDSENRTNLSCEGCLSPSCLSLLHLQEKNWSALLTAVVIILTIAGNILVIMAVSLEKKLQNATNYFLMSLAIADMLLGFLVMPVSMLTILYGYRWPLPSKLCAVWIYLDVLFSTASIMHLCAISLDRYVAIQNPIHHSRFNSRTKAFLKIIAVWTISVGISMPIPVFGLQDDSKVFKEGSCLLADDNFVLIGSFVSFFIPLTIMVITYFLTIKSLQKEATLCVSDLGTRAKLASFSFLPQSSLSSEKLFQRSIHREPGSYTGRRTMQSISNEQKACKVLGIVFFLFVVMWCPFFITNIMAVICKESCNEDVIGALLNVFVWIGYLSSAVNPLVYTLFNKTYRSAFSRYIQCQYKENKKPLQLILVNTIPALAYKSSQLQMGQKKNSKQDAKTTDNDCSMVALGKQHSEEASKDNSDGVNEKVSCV
Chain of Beta-2 adrenergic receptor (Homo sapiens) (P07550 whole entry, looked up): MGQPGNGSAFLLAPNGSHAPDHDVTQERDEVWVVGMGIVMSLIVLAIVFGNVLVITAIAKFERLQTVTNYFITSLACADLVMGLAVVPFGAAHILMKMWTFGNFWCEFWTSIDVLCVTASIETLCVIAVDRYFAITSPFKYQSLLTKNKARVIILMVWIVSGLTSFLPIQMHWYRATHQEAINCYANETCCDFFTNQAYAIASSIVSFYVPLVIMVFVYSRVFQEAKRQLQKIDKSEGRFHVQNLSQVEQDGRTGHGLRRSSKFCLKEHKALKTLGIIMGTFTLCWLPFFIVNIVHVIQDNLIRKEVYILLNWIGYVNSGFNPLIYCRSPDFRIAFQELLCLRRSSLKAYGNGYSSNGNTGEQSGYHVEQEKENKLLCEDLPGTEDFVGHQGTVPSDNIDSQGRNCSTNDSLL
Chain of Gonadotropin-releasing hormone receptor (Homo sapiens) (P30968 whole entry, looked up): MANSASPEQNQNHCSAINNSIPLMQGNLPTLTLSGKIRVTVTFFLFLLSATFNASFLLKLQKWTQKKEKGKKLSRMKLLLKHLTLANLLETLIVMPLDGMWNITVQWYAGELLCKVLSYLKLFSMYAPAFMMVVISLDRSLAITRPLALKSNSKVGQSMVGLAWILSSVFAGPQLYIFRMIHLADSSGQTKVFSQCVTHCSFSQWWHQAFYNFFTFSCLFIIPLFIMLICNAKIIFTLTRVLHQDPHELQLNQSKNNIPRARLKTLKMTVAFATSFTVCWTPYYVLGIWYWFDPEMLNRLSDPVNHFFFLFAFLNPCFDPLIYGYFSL
Chain of Muscarinic acetylcholine receptor M1 (Homo sapiens) (P11229 whole entry, looked up): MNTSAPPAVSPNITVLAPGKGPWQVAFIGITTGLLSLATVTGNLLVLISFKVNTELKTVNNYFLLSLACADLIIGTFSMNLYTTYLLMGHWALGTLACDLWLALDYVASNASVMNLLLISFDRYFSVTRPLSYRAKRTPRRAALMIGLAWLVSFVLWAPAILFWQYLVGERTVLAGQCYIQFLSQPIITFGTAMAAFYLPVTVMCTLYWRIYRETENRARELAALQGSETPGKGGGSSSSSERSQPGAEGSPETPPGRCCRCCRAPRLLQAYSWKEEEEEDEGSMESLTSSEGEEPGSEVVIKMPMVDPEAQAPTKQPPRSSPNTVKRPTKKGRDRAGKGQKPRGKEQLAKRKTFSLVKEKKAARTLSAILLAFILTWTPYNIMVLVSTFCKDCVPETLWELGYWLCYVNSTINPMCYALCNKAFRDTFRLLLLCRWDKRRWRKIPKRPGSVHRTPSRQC

Consider `CC/C=C(\C(=O)N[C@@H]1C(=O)N2C(C(=O)OCOC(=O)C(C)(C)C)=C(COC(N)=O)CS[C@H]12)c1csc(N)n1`, for which the Potency entry in [1], in [3], in [4], in [5], in assay [6] and in assay [7] was “inactive” each time. Moreover, the Potency result in [8], in assay [9], in assay [10], in assay [11], in assay [12] and in [13] was “inactive” throughout. For the same molecule, the Potency result in assay [14], in assay [15], in assay [16], in assay [17], in assay [18] and in assay [19] was “inactive” throughout. Also, the Potency result in assay [20] was “inactive”. For the same molecule, the Potency result in assay [2] is “inactive and 29.8 µM (active)”.

In the case of `Cc1ccc([N+](=O)[O-])c(C)c1`, the Potency in [1] is 2.43 µM (active) and inactive; in [2] it was 1.93 µM (active) and inactive; in assay [9] it was 18.2 µM (active) and inactive. The Potency entry in assay [3], in assay [4], in [5], in [6], in assay [7] and in assay [8] was “inactive” each time. Besides, the Potency entry in [10], in assay [11], in assay [12], in assay [13], in assay [14] and in assay [15] was “inactive” throughout. The Potency result in assay [16], in assay [17], in assay [18], in assay [19] and in assay [20] was “inactive” in each case.

On to `Clc1ccc(Sc2cc(Cl)c(Cl)cc2Cl)cc1`, for which the Potency result in assay [1], in assay [2], in assay [3], in assay [4], in assay [5] and in assay [6] was “inactive” throughout. Besides, the Potency result in assay [7], in [8], in assay [9], in assay [10], in [11] and in assay [12] was “inactive” throughout. Also, the Potency result in [13], in assay [14], in [15], in assay [16], in assay [17] and in assay [18] was “inactive” throughout. Also, the Potency result in assay [19] and in assay [20] was “inactive” in each case.

`CCCCOCCOCCOC(C)=O`: the Potency entry in assay [1], in assay [2], in assay [3], in assay [4], in [5] and in assay [6] was “inactive” throughout. The Potency entry in assay [7], in assay [8], in assay [9], in assay [10], in assay [11] and in [12] was “inactive” in each case. The Potency result in assay [13], in [14], in assay [15], in assay [16], in [17] and in [18] was “inactive” each time. Moreover, the Potency entry in assay [19] and in assay [20] was “inactive” in each case.

For `OC1CCCCC1`, the Potency result in [1], in assay [2], in assay [3], in [4], in assay [5] and in [6] was “inactive” throughout. Moreover, the Potency entry in assay [7], in assay [8], in assay [9], in [10], in assay [11] and in [12] was “inactive” each time. Moreover, the Potency entry in [13], in assay [14], in assay [15], in [16], in assay [17] and in assay [18] was “inactive” throughout. Moreover, the Potency result in [19] and in [20] was “inactive” throughout.

As to `CCc1ccccc1CC`, the Potency result in [1], in assay [2], in [3], in assay [4], in [5] and in [6] was “inactive” each time. Also, the Potency result in assay [7], in assay [8], in [9], in [10], in [11] and in [12] was “inactive” each time. Besides, the Potency result in [13], in [14], in [15], in assay [16], in assay [19] and in [20] was “inactive” throughout. Besides, the activity change, negative = inhibition in assay [17] is 3.92% [at 18.9 µM] (inactive); in assay [18], -5.37% [at 19 µM] (inactive).

With `CC(=O)Nc1ccc(C(=O)O)cc1`, the Potency entry in [1], in assay [2], in assay [3], in assay [4], in [5] and in assay [6] was “inactive” each time. Further, the Potency result in assay [7], in assay [8], in [9], in assay [10], in assay [11] and in assay [12] was “inactive” each time. Further, the Potency result in assay [13], in [14], in assay [15], in assay [16], in [17] and in [18] was “inactive” each time. For the same molecule, the Potency result in assay [19] and in [20] was “inactive” each time.
